Laboratory results taken from ChEMBL document CHEMBL3988442, “University of Dundee, Small-Polar-MMV Screening Library” (2021).
For some of these results: Measured potencies and affinities stand elsewhere.

Experiments:
Design in all cases: scale not given: direction of the effect not stated beside the values
[1] = biological target: Protein translocase subunit SecA (Escherichia coli (strain K12)) (UniProt P10408); experiment: Assay to Identify E. coli SecA ATPase Inhibitors; assay type: functional; conditions: 30 µM
Protein translocase subunit SecA (Escherichia coli (strain K12)), sequence (P10408 whole entry): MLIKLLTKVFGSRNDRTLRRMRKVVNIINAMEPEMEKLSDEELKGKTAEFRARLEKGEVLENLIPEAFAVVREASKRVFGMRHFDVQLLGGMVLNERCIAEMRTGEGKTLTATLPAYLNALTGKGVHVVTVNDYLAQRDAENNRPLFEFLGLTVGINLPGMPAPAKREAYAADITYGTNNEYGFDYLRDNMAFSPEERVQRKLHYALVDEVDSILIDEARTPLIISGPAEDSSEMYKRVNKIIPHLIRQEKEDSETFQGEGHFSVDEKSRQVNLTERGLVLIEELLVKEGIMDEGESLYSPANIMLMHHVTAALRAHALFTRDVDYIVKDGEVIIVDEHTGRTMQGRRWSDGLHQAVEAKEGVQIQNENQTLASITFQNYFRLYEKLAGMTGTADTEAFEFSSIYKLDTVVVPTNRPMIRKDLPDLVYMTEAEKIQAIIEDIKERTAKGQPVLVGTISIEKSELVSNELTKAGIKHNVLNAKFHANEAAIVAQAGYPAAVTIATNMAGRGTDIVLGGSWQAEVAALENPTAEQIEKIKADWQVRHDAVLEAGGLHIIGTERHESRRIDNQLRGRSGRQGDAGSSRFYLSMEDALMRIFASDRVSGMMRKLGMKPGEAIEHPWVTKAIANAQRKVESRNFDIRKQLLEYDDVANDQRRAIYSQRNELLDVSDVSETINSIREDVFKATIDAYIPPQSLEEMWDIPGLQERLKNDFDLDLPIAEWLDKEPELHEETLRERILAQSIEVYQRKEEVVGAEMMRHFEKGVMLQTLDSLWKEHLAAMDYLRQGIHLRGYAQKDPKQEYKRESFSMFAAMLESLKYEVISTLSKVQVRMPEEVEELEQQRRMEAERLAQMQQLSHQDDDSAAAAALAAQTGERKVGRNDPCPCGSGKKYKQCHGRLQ

[2] = biological target: T1, Ubiquitin-activating enzyme e1, putative (Leishmania donovani (strain BPK282A1)) (UniProt E9BSI1); experiment: Leishmania donovani Ubiquitin Activating Enzyme (LdE1); assay type: functional; conditions: 30 µM
T1 sequence (whole entry): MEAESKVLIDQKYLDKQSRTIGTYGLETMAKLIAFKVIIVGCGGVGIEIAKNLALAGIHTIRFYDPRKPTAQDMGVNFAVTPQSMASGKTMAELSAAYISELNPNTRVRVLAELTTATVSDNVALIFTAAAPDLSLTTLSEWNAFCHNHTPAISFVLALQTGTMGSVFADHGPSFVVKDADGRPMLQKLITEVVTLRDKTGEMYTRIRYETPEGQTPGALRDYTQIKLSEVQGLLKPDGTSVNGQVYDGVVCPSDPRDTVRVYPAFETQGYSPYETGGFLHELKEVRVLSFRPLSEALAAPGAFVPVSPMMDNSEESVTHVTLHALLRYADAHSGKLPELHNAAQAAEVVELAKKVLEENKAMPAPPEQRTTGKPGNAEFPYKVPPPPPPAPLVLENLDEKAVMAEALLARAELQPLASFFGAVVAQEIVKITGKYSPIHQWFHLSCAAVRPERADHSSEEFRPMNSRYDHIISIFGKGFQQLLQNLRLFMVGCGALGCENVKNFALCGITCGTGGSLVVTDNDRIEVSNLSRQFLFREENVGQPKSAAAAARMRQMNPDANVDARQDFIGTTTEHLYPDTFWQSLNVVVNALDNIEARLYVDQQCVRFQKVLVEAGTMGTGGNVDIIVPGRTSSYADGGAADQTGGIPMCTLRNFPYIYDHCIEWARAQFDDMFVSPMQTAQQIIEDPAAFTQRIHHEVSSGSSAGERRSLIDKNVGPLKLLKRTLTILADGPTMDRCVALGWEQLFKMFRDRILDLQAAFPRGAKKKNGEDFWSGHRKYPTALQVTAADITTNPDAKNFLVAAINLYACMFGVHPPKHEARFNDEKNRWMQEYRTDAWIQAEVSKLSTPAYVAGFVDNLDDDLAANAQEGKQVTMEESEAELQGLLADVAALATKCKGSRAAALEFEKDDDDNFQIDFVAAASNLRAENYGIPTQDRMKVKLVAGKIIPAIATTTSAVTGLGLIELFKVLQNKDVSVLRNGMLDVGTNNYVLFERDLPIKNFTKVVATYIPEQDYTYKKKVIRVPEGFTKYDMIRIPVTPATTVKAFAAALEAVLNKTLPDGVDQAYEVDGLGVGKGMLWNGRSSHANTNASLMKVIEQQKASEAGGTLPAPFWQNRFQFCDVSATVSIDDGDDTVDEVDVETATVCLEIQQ

[3] = biological target: AMP-activated protein kinase, AMPK (Homo sapiens) (UniProt P54646+O43741+P54619+Q9UGJ0+Q9Y478+Q13131+Q9UGI9); experiment: AMP-dependent Kinase enzyme assay. An in vitro enzyme assay that detects ADP turnover that is directly proportional to AMPK activity. This uses naive AMPK that is activated during the assay with MK-8722; assay type: functional; conditions: 30 µM
[4] = biological target: Sialic acid-binding Ig-like lectin 9 (Homo sapiens) (UniProt Q9Y336); experiment: Hs-Siglec9 ALPHAscreen SOP 20170721; conditions: 10 µM
Sialic acid-binding Ig-like lectin 9 (Homo sapiens), sequence (Q9Y336 whole entry): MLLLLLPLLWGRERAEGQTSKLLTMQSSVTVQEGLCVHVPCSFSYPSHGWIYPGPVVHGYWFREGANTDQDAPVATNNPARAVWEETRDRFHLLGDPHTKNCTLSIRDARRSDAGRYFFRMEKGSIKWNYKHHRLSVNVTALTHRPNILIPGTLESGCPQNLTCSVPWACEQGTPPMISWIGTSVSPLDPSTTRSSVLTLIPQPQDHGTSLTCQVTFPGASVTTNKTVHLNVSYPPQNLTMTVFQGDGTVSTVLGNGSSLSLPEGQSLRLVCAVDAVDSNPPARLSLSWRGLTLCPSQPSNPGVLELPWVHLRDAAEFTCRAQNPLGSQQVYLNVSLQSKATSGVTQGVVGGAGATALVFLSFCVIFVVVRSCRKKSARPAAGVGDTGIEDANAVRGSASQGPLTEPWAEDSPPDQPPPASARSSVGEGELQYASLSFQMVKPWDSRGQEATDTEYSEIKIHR

Trypanosoma cruzi = experiment: Trypanosoma cruzi phosphomannomutase and mannose-1-phosphate guanylyltransferase assay; assay type: functional; conditions: 10 µM
[5] = biological target: T2, Arginase-2, mitochondrial (Homo sapiens) (UniProt P78540); experiment: in vitro enzyme assay to detect the production of urea directly proportional to the activity of Arginase II; assay type: functional; conditions: 33.3 µM; further: in the data most compounds retested in dose-response had high values
T2 sequence (whole entry): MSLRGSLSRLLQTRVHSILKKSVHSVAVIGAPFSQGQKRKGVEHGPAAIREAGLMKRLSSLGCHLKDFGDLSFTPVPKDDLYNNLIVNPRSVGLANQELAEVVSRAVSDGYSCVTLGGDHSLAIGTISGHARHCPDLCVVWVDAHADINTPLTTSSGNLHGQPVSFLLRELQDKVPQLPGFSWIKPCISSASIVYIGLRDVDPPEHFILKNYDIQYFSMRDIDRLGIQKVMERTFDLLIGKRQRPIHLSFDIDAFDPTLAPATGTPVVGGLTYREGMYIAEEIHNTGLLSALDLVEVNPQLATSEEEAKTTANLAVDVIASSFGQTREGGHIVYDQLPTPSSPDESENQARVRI

[6] = biological target: T3, Proteasome subunit beta (Trypanosoma cruzi) (UniProt O96673); experiment: Trypanosoma cruzi proteasome chymotrypsin-like activity (TcProtChymo) assay.; further: in the data most compounds retested in dose-response had high values; assay type: functional; conditions: 9.37 µM
T3 sequence (whole entry): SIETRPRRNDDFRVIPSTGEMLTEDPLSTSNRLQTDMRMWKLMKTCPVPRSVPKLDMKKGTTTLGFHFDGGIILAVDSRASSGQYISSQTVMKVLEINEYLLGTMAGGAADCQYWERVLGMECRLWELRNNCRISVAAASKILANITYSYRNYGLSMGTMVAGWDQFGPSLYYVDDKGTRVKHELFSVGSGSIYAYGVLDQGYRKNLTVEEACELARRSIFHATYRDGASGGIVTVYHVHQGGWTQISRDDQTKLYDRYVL

Homo sapiens = species on record: Homo sapiens; experiment: To identify inhibition of the IFN signalling (Jak-Stat) pathway via expression of an eGFP reporter gene under the control of an IFN-stimulated response element (ISRE) containing MxA promoter.; assay type: functional; conditions: 30 µM
[7] = biological target: T4, Tyrosyl-tRNA synthetase, putative (Trypanosoma cruzi (strain CL Brener)) (UniProt Q4DSP6); experiment: Trypanosoma cruzi tyrosyl tRNA synthetase (TcYRS) _High Tyrosine SOP; assay type: functional; conditions: 30 µM; further: in the data most compounds retested in dose-response had high values
T4 sequence (whole entry): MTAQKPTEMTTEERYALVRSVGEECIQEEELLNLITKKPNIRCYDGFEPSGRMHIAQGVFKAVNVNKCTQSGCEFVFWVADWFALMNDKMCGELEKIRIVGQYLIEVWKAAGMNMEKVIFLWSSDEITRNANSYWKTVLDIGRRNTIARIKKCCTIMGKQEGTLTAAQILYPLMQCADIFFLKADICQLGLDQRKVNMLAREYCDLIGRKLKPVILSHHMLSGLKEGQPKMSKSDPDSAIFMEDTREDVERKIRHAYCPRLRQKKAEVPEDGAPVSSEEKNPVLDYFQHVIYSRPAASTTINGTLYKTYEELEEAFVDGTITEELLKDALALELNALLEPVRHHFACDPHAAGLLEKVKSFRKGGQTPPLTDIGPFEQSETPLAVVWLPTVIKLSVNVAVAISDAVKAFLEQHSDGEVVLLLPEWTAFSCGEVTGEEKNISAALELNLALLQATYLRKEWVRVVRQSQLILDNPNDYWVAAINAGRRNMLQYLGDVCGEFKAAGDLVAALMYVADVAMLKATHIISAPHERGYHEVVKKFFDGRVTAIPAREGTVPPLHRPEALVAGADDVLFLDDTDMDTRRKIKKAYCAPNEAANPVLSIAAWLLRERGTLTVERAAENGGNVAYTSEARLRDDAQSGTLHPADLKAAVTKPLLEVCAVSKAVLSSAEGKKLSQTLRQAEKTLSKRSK

[8] = biological target: T4, Tyrosyl-tRNA synthetase, putative (Trypanosoma cruzi (strain CL Brener)); experiment: Trypanosoma cruzi tyrosyl tRNA synthetase (TcYRS) SOP; assay type: functional; conditions: 30 µM
[9] = biological target: Chromo domain-containing protein 1 (Saccharomyces cerevisiae (strain ATCC 204508 / S288c) (Baker's yeast)) (UniProt P32657); experiment: ScCHD-1 Enzyme Inhibition Assay; assay type: functional; conditions: 30 µM; further: in the data most compounds retested in dose-response had high values
Chromo domain-containing protein 1 (Saccharomyces cerevisiae (strain ATCC 204508 / S288c) (Baker's yeast)), sequence (P32657 whole entry, the tested form may be a part): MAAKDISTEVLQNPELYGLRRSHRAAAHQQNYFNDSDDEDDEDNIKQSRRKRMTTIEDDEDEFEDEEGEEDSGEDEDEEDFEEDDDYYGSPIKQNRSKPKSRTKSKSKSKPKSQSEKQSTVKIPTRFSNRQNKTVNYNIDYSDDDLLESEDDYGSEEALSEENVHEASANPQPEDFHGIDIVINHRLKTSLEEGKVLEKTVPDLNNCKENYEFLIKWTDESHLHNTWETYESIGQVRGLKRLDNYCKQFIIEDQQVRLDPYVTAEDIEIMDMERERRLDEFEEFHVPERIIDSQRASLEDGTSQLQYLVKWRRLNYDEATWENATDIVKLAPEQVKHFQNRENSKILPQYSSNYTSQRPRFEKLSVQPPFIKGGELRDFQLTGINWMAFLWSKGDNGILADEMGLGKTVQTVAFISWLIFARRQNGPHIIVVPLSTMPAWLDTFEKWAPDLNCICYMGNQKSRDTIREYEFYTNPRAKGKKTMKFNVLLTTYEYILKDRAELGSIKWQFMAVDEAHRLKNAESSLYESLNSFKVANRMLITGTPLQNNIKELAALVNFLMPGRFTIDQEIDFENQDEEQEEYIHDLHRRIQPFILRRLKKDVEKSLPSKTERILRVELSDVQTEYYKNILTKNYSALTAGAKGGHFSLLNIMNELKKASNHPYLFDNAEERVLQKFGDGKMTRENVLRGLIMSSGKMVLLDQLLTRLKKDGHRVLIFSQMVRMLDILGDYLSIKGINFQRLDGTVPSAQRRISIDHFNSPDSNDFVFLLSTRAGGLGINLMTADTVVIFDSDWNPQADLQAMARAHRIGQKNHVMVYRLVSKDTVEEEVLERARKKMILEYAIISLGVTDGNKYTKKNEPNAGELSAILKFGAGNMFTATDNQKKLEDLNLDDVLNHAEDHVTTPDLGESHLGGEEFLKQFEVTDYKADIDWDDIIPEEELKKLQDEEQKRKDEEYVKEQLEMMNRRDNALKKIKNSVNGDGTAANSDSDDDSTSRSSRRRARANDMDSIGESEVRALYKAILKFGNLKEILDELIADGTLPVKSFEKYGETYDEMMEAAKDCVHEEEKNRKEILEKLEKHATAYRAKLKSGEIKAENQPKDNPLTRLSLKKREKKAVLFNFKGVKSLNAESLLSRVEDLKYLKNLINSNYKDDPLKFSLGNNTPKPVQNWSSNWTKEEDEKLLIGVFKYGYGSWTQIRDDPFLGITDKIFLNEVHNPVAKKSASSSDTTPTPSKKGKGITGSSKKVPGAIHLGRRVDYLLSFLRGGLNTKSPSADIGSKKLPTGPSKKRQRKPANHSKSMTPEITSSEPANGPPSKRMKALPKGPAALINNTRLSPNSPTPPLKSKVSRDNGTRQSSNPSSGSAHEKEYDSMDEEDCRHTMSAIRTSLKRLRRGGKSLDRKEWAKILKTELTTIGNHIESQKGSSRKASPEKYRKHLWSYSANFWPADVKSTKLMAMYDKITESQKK

SMILES	Percent Effect [1]	Percent Effect [2]	Percent Effect [3]	Percent Effect [4]	Percent Effect (Trypanosoma cruzi)	Percent Effect [5]	Percent Effect [6]	Percent Effect (Homo sapiens)	Percent Effect [7]	Percent Effect [8]	Percent Effect [9]
NC(=O)CSCC(=O)N1CCc2cc(Cl)cc(Cl)c2C1	-5.75%	15.6%	4.28%	36.8%	6.98%	-57.9%	9.15%	-7.69%	3.23%	8.64%	-8.22%
O=S(=O)(c1cccs1)N1CCCn2cnc(CN3CCCC3)c2C1	-4.49%	10.7%	-0.197%	0.986%	-3.48%	-60.4%	13.8%	7.16%	4.17%	12.5%	-7.45%
O=C1CCSCC(C(=O)N2CCN(C3CCCCC3)CC2)N1 (configuration not stated)	-2.82%	0%	-2.68%	-4.3%	0.979%	3.64%	2.48%	-1.47%	5.38%	12.5%	-0.805%
Cc1ccc(N2CC[C@H]3C[C@@H](C(=O)N4CCOCC4)O[C@H]3C2)nn1	-2.71%	13.5%	-1.79%	-1.51%	-0.293%	-0.319%	11.6%	-4.87%	10.8%	15.4%	-1.79%
Cc1cc(CN2CC[C@H]3C[C@H](C(=O)N4CCC(C)CC4)O[C@H]3C2)no1	-3.17%	10.8%	0.505%	-2.16%	-1.07%	2.87%	22.5%	-12.1%	0%	12.8%	-2.88%
CC1CCCN(Cc2coc(-c3cccc(F)c3)n2)C1 (configuration not stated)	-5.97%	2.6%	8.2%	7.31%	1.31%	2.49%	-0.507%	3.77%	5.83%	2.44%	0.197%
CCNC(=O)[C@@H]1C[C@@H](NC(=O)Cc2ccccn2)CN1CCCSC	-5.92%	0%	1.44%	-0.868%	-4.37%	-1.2%	6.42%	5.01%	0%	-3.7%	0.131%
O=C1CC(c2cccnc2)C2(CCN(C(=O)c3ccncc3)CC2)N1 (configuration not stated)	-4.11%	10.8%	2.03%	-3.18%	3.81%	-4.78%	17.9%	-0.901%	4.32%	15.4%	1.46%
c1cc2nccc(CC3CCCN(Cc4ncc[nH]4)CC3)c2cn1 (configuration not stated)	-2.14%	9.46%	4.64%	12.8%	5.34%	-2.09%	9.98%	12.3%	11.8%	24.7%	-17.2%
Cn1c(CNc2c(F)cccc2-n2cccn2)cc(=O)n(C)c1=O	-1.07%	6.94%	-4.86%	3.69%	1.46%	20.8%	6.14%	5.47%	5.26%	10.3%	-0.228%
CCN1CCC2(CC1)CC(NC(=O)N(C)C)c1cc(C)ccc12 (configuration not stated)	-2.37%	16%	4.2%	0.476%	3.28%	-52.9%	14.4%	-15.2%	8.33%	-50%	-7.48%
Cc1cnn(CC(C)NCc2ccc(-n3cccn3)cc2)c1 (configuration not stated)	-1.91%	1.27%	2.55%	-4.21%	-3.18%	0.645%	-0.858%	-0.795%	0%	-12.7%	-18.2%
CC(C)CN1C(=O)C2(CCN(Cc3nccs3)C2)c2ccccc21 (configuration not stated)	-1.96%	5.41%	-2.39%	1.8%	-5.08%	5%	16.1%	37.2%	3.96%	3.66%	-5.7%
Cc1cc(C(=O)N2CCC(c3nccn3CCCN(C)C)CC2)no1	1.38%	11%	-2.51%	3.99%	2.74%	10.9%	20.8%	21.1%	6.45%	17.5%	-13.1%
CN1CC(=O)N(c2ccsc2)CC12CCN(S(C)(=O)=O)C2 (configuration not stated)	-4.15%	0%	-4.23%	-4.81%	6.84%	-2.5%	20%	-12.5%	3.96%	11%	-0.42%
CN(C)Cc1cnc2n1CCN(Cc1ccsc1)CC2	-2.78%	13.7%	-4.83%	6.79%	2.98%	1.2%	13.4%	6.89%	8.33%	11.1%	-0.604%
Cc1cnc(CN2CCC(N(C)Cc3nnc(C4CC4)n3C)C2)cn1 (configuration not stated)	-4.85%	0%	1.39%	-3.06%	-0.0978%	2.73%	8.67%	-19.5%	6.45%	8.64%	-2.52%
